Data published in PubChem BioAssay AID1159580 (chemical genetic matrix, 2015).
The whole screen tested about 5,500 compounds, of which about 2,000 (36%) were called active. About 18% were inconclusive and are not listed. Rule as the data show it: active = normalized growth mostly below about 0.91 (no sharp cut-off); inconclusive = no clear call, values can overlap the other calls; inactive = mostly above about 0.92. This is one part of the list.

Test: chemical genetic growth profiling, strain panel (AID 1159580);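 also: tested at 20 µM; growth read once vehicle control cultures reached saturation at 30 °C; 1 = growth at the plate median or of vehicle wells; lower values mean less growth of the strain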
Settings: S. cerevisiae deletion strains, growth OD

Measured: normalized growth

[N-]=[N+]=CC(=O)OCC(N)C(=O)O (centres undefined)
inactive: locus YAL021C, strain ccr4, stronger effect = lower value 0.994 | locus YAL026C, strain drs2, stronger effect = lower value 0.988 | locus YAL030W, strain snc1, stronger effect = lower value 1.02 | locus YBL061C, strain skt5, stronger effect = lower value 1.01 | locus YBR009C, strain hhf1, stronger effect = lower value 0.979 | locus YBR023C, strain chs3, stronger effect = lower value 0.995 | locus YBR171W, strain sec66, stronger effect = lower value 1.02 | locus YBR231C, strain swc5, stronger effect = lower value 1.03 | locus YBR279W, strain paf1, stronger effect = lower value 0.98 | locus YCL011C, strain gbp2, stronger effect = lower value 0.983 | locus YCL016C, strain dcc1, stronger effect = lower value 0.958 | locus YCL061C, strain MRC1, stronger effect = lower value 1.02 | locus YCL069W, strain vba3, stronger effect = lower value 1 | locus YCR088W, strain abp1, stronger effect = lower value 1.01 | locus YDL005C, strain med2, stronger effect = lower value 0.992 | locus YDL040C, strain nat1, stronger effect = lower value 1 | locus YDR001C, strain nth1, stronger effect = lower value 0.995 | locus YDR069C, strain doa4, stronger effect = lower value 1.03 | locus YDR137W, strain rgp1, stronger effect = lower value 0.99 | locus YDR159W, strain sac3, stronger effect = lower value 0.978 | locus YDR195W, strain ref2 1.03 | locus YDR297W, strain sur2, stronger effect = lower value 1.02 | locus YDR334W, strain swr1, stronger effect = lower value 1 | locus YDR335W, strain msn5, stronger effect = lower value 1.01 | locus YDR392W, strain spt3, stronger effect = lower value 0.931 | locus YEL003W, strain gim4, stronger effect = lower value 1.01 | locus YEL037C, strain rad23, stronger effect = lower value 1 | locus YEL061C, strain CIN8 (second series), stronger effect = lower value 1 | locus YER015W, strain faa2, stronger effect = lower value 1.01 | locus YER016W, strain bim1, stronger effect = lower value 0.995 | locus YER111C, strain swi4, stronger effect = lower value 1 | locus YER155C, strain BEM2 (second series), stronger effect = lower value 1.05 | locus YFR010W, strain ubp6, stronger effect = lower value 1.01 | locus YGL167C, strain pmr1, stronger effect = lower value 1.02 | locus YGL173C, strain kem1, stronger effect = lower value 1.02 | locus YGL227W, strain vid30, stronger effect = lower value 1.01 | locus YGL240W, strain doc1, stronger effect = lower value 1.04 | locus YGL253W, strain hxk2, stronger effect = lower value 0.973 | locus YHR013C, strain ard1, stronger effect = lower value 1.01 | locus YHR027C, strain rpn1, stronger effect = lower value 0.995 | locus YHR030C, strain SLT2, stronger effect = lower value 0.967 | locus YHR079C, strain IRE1, stronger effect = lower value 0.977 | locus YHR142W, strain chs7, stronger effect = lower value 0.976 | locus YJL092W, strain hpr5, stronger effect = lower value 1.01 | locus YJL095W, strain BCK1 (second series), stronger effect = lower value 1.01 | locus YJL095W, strain BCK1, stronger effect = lower value 0.977 | locus YJL115W, strain asf1, stronger effect = lower value 1.01 | locus YJL129C, strain trk1, stronger effect = lower value 1.01 | locus YJL154C, strain vps35, stronger effect = lower value 1 | locus YJL164C, strain tpk1, stronger effect = lower value 0.985 | locus YJL166W, strain qcr8, stronger effect = lower value 1.05 | locus YJR066W, strain TOR1, stronger effect = lower value 0.936 | locus YKL160W, strain elf1, stronger effect = lower value 1.02 | locus YKR026C, strain gcn3, stronger effect = lower value 1 | locus YKR091W, strain srl3, stronger effect = lower value 1.01 | locus YLL001W, strain dnm1, stronger effect = lower value 1.04 | locus YLL026W, stronger effect = lower value 1.01 | locus YLL041C, strain sdh2, stronger effect = lower value 1 | locus YLR027C, strain aat2, stronger effect = lower value 1.01 | locus YLR113W, strain HOG1, stronger effect = lower value 0.964 | locus YLR221C, strain rsa3, stronger effect = lower value 0.976 | locus YLR258W, strain gsy2, stronger effect = lower value 0.994 | locus YLR262C, strain YPT6 (second series), stronger effect = lower value 1.02 | locus YLR320W, strain mms22, stronger effect = lower value 0.991 | locus YLR342W, strain FKS1, stronger effect = lower value 1.04 | locus YLR357W, strain rsc2, stronger effect = lower value 1 | locus YLR370C, strain arc18, stronger effect = lower value 1.01 | locus YLR384C, strain iki3, stronger effect = lower value 1 | locus YML120C, strain ndi1, stronger effect = lower value 1 | locus YMR058W, strain fet3, stronger effect = lower value 1.01 | locus YMR125W, strain sto1, stronger effect = lower value 0.984 | locus YMR129W, stronger effect = lower value 0.999 | locus YMR205C, strain PFK2, stronger effect = lower value 1.03 | locus YMR231W, strain pep5, stronger effect = lower value 1 | locus YNL071W, strain lat1, stronger effect = lower value 0.992 | locus YNL183C, strain NPR1, stronger effect = lower value 0.937 | locus YNL209W, strain ssb2, stronger effect = lower value 0.989 | locus YNL248C, strain rpa49, stronger effect = lower value 0.976 | locus YNL322C, strain KRE1 (second series), stronger effect = lower value 0.999 | locus YNR049C, strain mso1, stronger effect = lower value 1 | locus YOR001W, strain rrp6, stronger effect = lower value 1.02 | locus YOR070C, strain gyp1, stronger effect = lower value 0.995 | locus YOR080W, strain dia2, stronger effect = lower value 1.02 | locus YOR083W, strain WHI5, stronger effect = lower value 0.992 | locus YOR106W, strain vam3, stronger effect = lower value 1.03 | locus YOR231W, strain MKK1, stronger effect = lower value 0.976 | locus YOR265W, strain rbl2, stronger effect = lower value 0.998 | locus YOR270C, strain vph1, stronger effect = lower value 1.03 | locus YOR290C, strain snf2, stronger effect = lower value 0.961 | locus YPL051W, strain arl3, stronger effect = lower value 1.01 | locus YPL078C, strain atp4, stronger effect = lower value 1.03 | locus YPL106C, strain sse1, stronger effect = lower value 0.966 | locus YPL240C, strain hsp82, stronger effect = lower value 0.99 | locus YPL256C, strain CLN2, stronger effect = lower value 1
